About 83,000 compounds went through this panel and 20% of them were active in at least one assay; those are over-represented in the sample as a whole.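 Compound tested at a single concentration for 48 hours in 96-well plates; a percent growth value below 10 was scored as active.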 Calls of active or inactive are those of the source.
Tests used:
Assay in all cases: NCI-60 one-dose screen, 48 h (100 = growth as untreated, 0 = no growth, -100 = all killed)
Conditions in all cases: 10 µM unless noted
HCT-15 colon = tested on: HCT-15 colon
HT29 colon = tested on: HT29 colon
SNB-19 CNS = tested on: SNB-19 CNS
U251 CNS = tested on: U251 CNS
PC-3 prostate = tested on: PC-3 prostate
SK-MEL-5 melanoma = tested on: SK-MEL-5 melanoma
UACC-62 melanoma = tested on: UACC-62 melanoma
SK-MEL-28 melanoma = tested on: SK-MEL-28 melanoma
LOX IMVI melanoma = tested on: LOX IMVI melanoma
SNB-75 CNS = tested on: SNB-75 CNS

Measured: growth

COc1cc(/C=N/n2cnc3oc(-c4ccccc4)cc3c2=N)cc(CN2CCOCC2)c1O
inactive: HCT-15 colon 27.9% | HT29 colon 60.3% | SNB-19 CNS 101% | U251 CNS 53.7% | PC-3 prostate 64.6% | SK-MEL-5 melanoma 62.3% | UACC-62 melanoma 62.5% | SK-MEL-28 melanoma 78.3%

CCCC(=O)NC(c1cccnc1)c1cc(C(C)=O)c2cccnc2c1O (stereo not drawn)
active: SK-MEL-5 melanoma 0.739% | UACC-62 melanoma 1.58%
inactive: HCT-15 colon 19.6% | HT29 colon 26.9% | SNB-19 CNS 29.5% | U251 CNS 23.3% | PC-3 prostate 39.2% | LOX IMVI melanoma 27% | SK-MEL-28 melanoma 34.1%

O=C(Nc1cccc(Cl)c1)Nc1nc2ccc(-c3cccc4ccccc34)cc2s1
inactive: HCT-15 colon 34.1% | HT29 colon 49.4% | SNB-19 CNS 56.4% | U251 CNS 35.4% | PC-3 prostate 24.9% | SK-MEL-5 melanoma 54.4% | UACC-62 melanoma 42.3% | SK-MEL-28 melanoma 73.3%

O=C(CSc1ccc(-c2nc3ccccc3[nH]2)cn1)N1CCN(c2ccccc2F)CC1
inactive: HCT-15 colon 72.4% | HT29 colon 94.1% | SNB-19 CNS 89.8% | U251 CNS 90.5% | PC-3 prostate 57.7% | UACC-62 melanoma 52.4% | LOX IMVI melanoma 85.3% | SK-MEL-28 melanoma 87.8%
active: SK-MEL-5 melanoma -32.7%

Oc1ccccc1-c1nnc(SCc2ccc(O)c3ncccc23)o1
active: SK-MEL-5 melanoma -4.08%
inactive: HCT-15 colon 16.3% | HT29 colon 102% | SNB-19 CNS 29.1% | U251 CNS 23.6% | PC-3 prostate 19.2% | UACC-62 melanoma 30.2% | LOX IMVI melanoma 39.1% | SK-MEL-28 melanoma 51.2%

Cc1ccc(Nc2ncnc3c2c(C)nn3-c2ccc([N+](=O)[O-])cc2)cc1
inactive: HCT-15 colon 82.5% | HT29 colon 80.3% | SNB-19 CNS 88.8% | U251 CNS 60.1% | PC-3 prostate 78.4% | SK-MEL-5 melanoma 92.9% | UACC-62 melanoma 92.2% | SK-MEL-28 melanoma 97.5%

O=[N+]([O-])c1ccc(-c2nnc(SCc3ccc(O)c4ncccc34)n2-c2ccccc2)cc1
inactive: HCT-15 colon 19.2% | HT29 colon 65.8% | SNB-19 CNS 14.4% | U251 CNS 14% | PC-3 prostate 21% | UACC-62 melanoma 27.7% | SK-MEL-28 melanoma 43.4%
active: SK-MEL-5 melanoma 1.12%

O=C(CCCCCCN1CC(=O)N2[C@@H](c3ccc(Cl)c(F)c3)c3[nH]c4ccccc4c3C[C@H]2C1=O)NO
active: LOX IMVI melanoma -79.9%
inactive: HCT-15 colon 98.6% | HT29 colon 89.3% | SNB-19 CNS 86.6% | U251 CNS 85.1% | PC-3 prostate 63.8% | SK-MEL-5 melanoma 86% | UACC-62 melanoma 48.7% | SK-MEL-28 melanoma 86.2%

CN(c1ccc(Br)cc1)S(=O)(=O)c1ccc(-c2cnc(C3CC3)o2)cc1
inactive: HCT-15 colon 17.7% | HT29 colon 11% | U251 CNS 22.7% | PC-3 prostate 22.4% | SK-MEL-5 melanoma 30% | UACC-62 melanoma 28.5% | SK-MEL-28 melanoma 58.1%

O=C(Nc1cc(Cl)cc(Cl)c1)Nc1nc2ccc([N+](=O)[O-])cc2s1
active: HCT-15 colon 2.76% | HT29 colon 5.08% | U251 CNS 6.61% | PC-3 prostate 7.99% | SK-MEL-5 melanoma -76.5% | UACC-62 melanoma -34.1% | SK-MEL-28 melanoma -2.55%
inactive: SNB-19 CNS 21.3%

C[C@H]1[C@H](C)CC[C@]2(COC(=O)c3cccnc3)CC[C@]3(C)C(=CC[C@@H]4[C@@]5(C)CCCNC(C)(C)[C@@H]5CC[C@]43C)[C@H]12
inactive: HCT-15 colon 39.5% | HT29 colon 45.5% | SNB-19 CNS 88.6% | U251 CNS 64.4% | PC-3 prostate 35.8% | SK-MEL-5 melanoma 56.4% | UACC-62 melanoma 53.4% | SK-MEL-28 melanoma 75%

COc1cc2cc(Oc3ccc(NC(=O)c4cccc(C(F)(F)F)c4)cc3)c(C)nc2cc1OCCN(C)C
inactive: HT29 colon 27.5% | SNB-19 CNS 94.2% | U251 CNS 63.4% | PC-3 prostate 74.2% | UACC-62 melanoma 89.4% | SK-MEL-28 melanoma 72.2%
active: HCT-15 colon -8.74% | SK-MEL-5 melanoma -7.47% | LOX IMVI melanoma -81.3%

O=C(O)c1ccc(-n2cc(CNc3ccc(F)cc3)c(-c3ccc(C(F)(F)F)cc3)n2)cc1
inactive: HCT-15 colon 65.4% | HT29 colon 96.9% | SNB-19 CNS 84.3% | U251 CNS 79.3% | PC-3 prostate 79.4% | SK-MEL-5 melanoma 67.9% | UACC-62 melanoma 89.9% | LOX IMVI melanoma 99.5% | SK-MEL-28 melanoma 88.1%

CCNC(=NCCCN(C)C)N/C(N)=N/c1nc2ccccc2s1
inactive: HCT-15 colon 77.4% | HT29 colon 69.9% | SNB-19 CNS 90.1% | U251 CNS 79.3% | PC-3 prostate 80.3% | SK-MEL-5 melanoma 93.4% | UACC-62 melanoma 97.6% | LOX IMVI melanoma 73.5% | SK-MEL-28 melanoma 93.1%

Cc1cc(F)cc(NS(=O)(=O)c2ccc(-c3cnc(C4CC4)o3)cc2)c1
inactive: HCT-15 colon 22.4% | SNB-19 CNS 35.2% | U251 CNS 22.6% | PC-3 prostate 17.4% | SK-MEL-5 melanoma 21.5% | UACC-62 melanoma 25.6% | SK-MEL-28 melanoma 60.4%
active: HT29 colon 8.59%

COc1cc(/C=C2\SC(=O)NC2=O)ccc1OCC(=O)Nc1ccc(C(=O)/C=C/c2cc3ccccc3nc2Cl)cc1
inactive: HCT-15 colon 89.7% | HT29 colon 69.9% | U251 CNS 90.3% | PC-3 prostate 82.1% | SK-MEL-5 melanoma 32.7% | UACC-62 melanoma 84.3% | LOX IMVI melanoma 81.6% | SK-MEL-28 melanoma 105%

Cc1cc(NS(=O)(=O)c2ccc(-c3cnc(C4CC4)o3)cc2)ccc1I
inactive: HCT-15 colon 30.5% | HT29 colon 14.2% | U251 CNS 30.1% | PC-3 prostate 22.7% | SK-MEL-5 melanoma 31.5% | UACC-62 melanoma 30.3% | SK-MEL-28 melanoma 62%

O=C(Nc1ccc(Cl)cc1)Nc1nc2ccc([N+](=O)[O-])cc2s1
active: HCT-15 colon -42.7% | HT29 colon 1.88% | U251 CNS -11% | PC-3 prostate -7.8% | SK-MEL-5 melanoma -83.7% | UACC-62 melanoma -30.2% | SK-MEL-28 melanoma -12.3%
inactive: SNB-19 CNS 11.5%

c1cncc(-c2cn3nc(-c4c[nH]c5ccccc45)sc3n2)c1
inactive: HCT-15 colon 27.7% | SNB-75 CNS 51.8% | SNB-19 CNS 61.1% | U251 CNS 69.9% | PC-3 prostate 48.7% | SK-MEL-5 melanoma 23.4% | UACC-62 melanoma 55.3% | LOX IMVI melanoma 46.7% | SK-MEL-28 melanoma 55.5%

C=CCn1c(SCC(=O)Nc2cccc(C(=O)/C=C/c3ccc(Br)cc3)c2)nc2ccccc2c1=O
inactive: HCT-15 colon 76.3% | SNB-75 CNS 61.8% | SNB-19 CNS 76.8% | U251 CNS 74.6% | PC-3 prostate 79.4% | SK-MEL-5 melanoma 98.4% | UACC-62 melanoma 73.4% | LOX IMVI melanoma 74.8% | SK-MEL-28 melanoma 98.2%

COc1cc(CNC(=O)Cc2ccccc2[N+](=O)[O-])ccc1OCC(=O)NO
inactive: HCT-15 colon 105% | SNB-75 CNS 95.6% | SNB-19 CNS 98.7% | U251 CNS 106% | PC-3 prostate 95.9% | SK-MEL-5 melanoma 103% | UACC-62 melanoma 92.7% | LOX IMVI melanoma 100% | SK-MEL-28 melanoma 109%

C=CCn1c(SCC(=O)Nc2cccc(C(=O)/C=C/c3ccc(OC)c(OC)c3)c2)nc2ccccc2c1=O
inactive: HCT-15 colon 72.4% | SNB-75 CNS 83.7% | SNB-19 CNS 77.2% | U251 CNS 76.6% | PC-3 prostate 79.7% | SK-MEL-5 melanoma 97.6% | UACC-62 melanoma 74.9% | LOX IMVI melanoma 79.5% | SK-MEL-28 melanoma 102%

CC(C)(C)OC(=O)N1CCN(S(=O)(=O)/N=C2\NC(=O)NC2=C(Cl)Cl)CC1
inactive: HCT-15 colon 10.9% | SNB-75 CNS 99.9% | SNB-19 CNS 81.1% | U251 CNS 90.6% | PC-3 prostate 97.5% | SK-MEL-5 melanoma 95.9% | UACC-62 melanoma 96.3% | LOX IMVI melanoma 64.3% | SK-MEL-28 melanoma 85.7%

COc1cc(C2CC(c3ccc(Nc4nc(NCCO)nc(Nc5ccc(Cl)cc5)n4)cc3)=Nc3c(N)nc(N)nc3N2)cc(OC)c1OC (stereo not drawn)
inactive: HCT-15 colon 54.2% | SNB-75 CNS 91.4% | SNB-19 CNS 47.1% | U251 CNS 38.7% | PC-3 prostate 41.9% | SK-MEL-5 melanoma 53.4% | UACC-62 melanoma 77.6% | LOX IMVI melanoma 53.1% | SK-MEL-28 melanoma 96.4%

C=CCn1c(SCC(=O)Nc2cccc(C(=O)/C=C/c3ccc(Cl)cc3)c2)nc2ccccc2c1=O
inactive: HCT-15 colon 81.5% | SNB-75 CNS 72.2% | SNB-19 CNS 86.9% | U251 CNS 90.7% | PC-3 prostate 89% | SK-MEL-5 melanoma 99.1% | UACC-62 melanoma 72.2% | LOX IMVI melanoma 77.9% | SK-MEL-28 melanoma 93.3%

COc1cc2oc(-c3cccc(NC(=O)c4cc(NC(=O)[C@H](C)NC(=O)OC(C)(C)C)ccc4C)c3)cc(=O)c2c(OC)c1OC
inactive: HCT-15 colon 50.8% | SNB-75 CNS 102% | SNB-19 CNS 65.4% | U251 CNS 53.5% | PC-3 prostate 68.8% | SK-MEL-5 melanoma 63.2% | UACC-62 melanoma 75.4% | LOX IMVI melanoma 53.8% | SK-MEL-28 melanoma 87%

C#C[C@]1(O)CC[C@H]2[C@@H]3CC=C4c5sc(-c6ccccn6)nc5CC[C@]4(C)[C@H]3CC[C@@]21C
inactive: HCT-15 colon 68.9% | SNB-75 CNS 37.4% | SNB-19 CNS 72.4% | U251 CNS 51.1% | PC-3 prostate 51.9% | SK-MEL-5 melanoma 91% | UACC-62 melanoma 67.6% | LOX IMVI melanoma 62.9% | SK-MEL-28 melanoma 44.3%

O=C(C[n+]1ccnc2ccccc21)c1ccc(O)c(O)c1
active: LOX IMVI melanoma 8.68%
inactive: HCT-15 colon 12.8% | SNB-75 CNS 98.2% | SNB-19 CNS 80.8% | U251 CNS 63.8% | PC-3 prostate 44.7% | SK-MEL-5 melanoma 81.6% | UACC-62 melanoma 54.6% | SK-MEL-28 melanoma 63.3%

Cc1cc(O)c2c(c1)C(=O)C(c1c(C)cc3c(c1O)C(=O)C=CC3=O)=CC2=O
inactive: HCT-15 colon 46.5% | SNB-75 CNS 92.3% | SNB-19 CNS 99.9% | U251 CNS 94% | PC-3 prostate 82.9% | SK-MEL-5 melanoma 102% | UACC-62 melanoma 61.5% | LOX IMVI melanoma 61.3% | SK-MEL-28 melanoma 71.2%
